Vc quorum ag = quorum light induction in luxS cqsA deficient V. cholerae. V. cholerae BH1578 lux reporter, luminescence, 6 h. activation, % at 18.7 µM. hit rate 0.16% among 350,000. AID 588436; in the data active = activation mostly above about 9.7%, no sharp cut-off; inconclusive = no clear call, values can overlap the other calls; inactive = mostly below about 3.7%
BoNT F protease = inhibitors of Botulinum neurotoxin F light chain protease; Multiplex microsphere protease cleavage assay, flow cytometry; inhibition, % at 10 µM; hit rate 0.22% among 360,000; AID 588497; in the data active = inhibition above about 35%, passing the limit was not always enough; inconclusive = no clear call, values can overlap the other calls; note: plate controls were buffer without enzyme for full effect and enzyme alone for no effect
MazF activator = activators of E. coli MazEF toxin-antitoxin RNase | AID 504720 | activation, % at 20 µM | FAM/BHQ RNA-DNA oligo cleavage fluorescence, 5 h | P0AE70 | hit rate 0.32% among 350,000; in the data active = activation above about 50%
Target sequence (P0AE70 whole entry, looked up): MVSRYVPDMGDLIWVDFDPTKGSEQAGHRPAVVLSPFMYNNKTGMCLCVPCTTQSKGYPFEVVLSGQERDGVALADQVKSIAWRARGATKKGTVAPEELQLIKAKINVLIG
Autofluor counter = compound fluorescence in toxin protease inhibitor counterscreen. compound autofluorescence counterscreen, microsphere flow cytometry; stronger effect = higher value. fluorescence intensity (test concentration not listed). hit rate 3.1% among 360,000; in the data active = fluorescence intensity above about 16000; inconclusive = no clear call, values can overlap the other calls
BoNT-A LC inh2 = BoNT A light chain protease inhibition; multiplex microsphere protease substrate cleavage, flow cytometry; inhibition, % at 10 µM; hit rate 0.17% among 360,000; note: plate controls were buffer without enzyme for full effect and enzyme alone for no effect
Anthrax LF inh2 = blocks Bacillus anthracis lethal factor protease. inhibition, % at 10 µM. hit rate 0.12% among 360,000. P15917. multiplex microsphere protease cleavage assay, LF; note: plate controls were buffer without enzyme for full effect and enzyme alone for no effect
* marks the source's active call; other numbers are inactive results; i = inactive; ? = inconclusive; . = no result shown. Sampled rows, rich in hits. Any-hit rate of the full collection: about 3.9%. Cut-off read from the data, not from the text of the source, unless noted: active = inhibition above about 30%; inconclusive = no clear call, values can overlap the other calls; inactive = below that.

SMILES	Vc quorum ag	BoNT F protease	MazF activator	Autofluor counter	BoNT-A LC inh2	Anthrax LF inh2
CCOC(=O)C1C(=O)CC(C)(O)C(C(=O)OCC)C1c1cc(Br)ccc1OC (centres undefined)	0	8	4	?	-2	-3
COc1cccc(-c2nc(=S)c3c(n2Cc2ccco2)CCCC3)c1	i	-22	-8	12282	-1	-4
CN1CCN(C(=O)CCCOc2cc(=O)n(C)c3ccccc23)CC1	-4	4	-12	3843	1	4
Cc1cc(Br)ccc1N1C(=O)CC(=O)NC1=O	2	5	5	20409*	5	-1
CCOC(=O)N1CCN(C(=S)NC)CC1	i	4	5	3344	-1	2
Cc1nn(C)c(C)c1C1C(C#N)=C(N)Oc2n[nH]c(C)c21 (centres undefined)	2	12	-3	10415	1	-6
CN(C)/C=C/C(=O)c1cnc(-c2cccc(Cl)c2)s1	0	42*	-5	4682	7	-7
COc1ccc(/C=N/NC(=O)CSCC(=O)Nc2ccccc2)cc1OC	2	12	0	19130*	?	-14
Fc1ccc(Oc2cnc3ccccc3n2)cc1	i	0	2	2246	0	2
Cc1nnc(SCC(=O)N2CCC(C(N)=O)CC2)s1	6	-6	3	3267	0	-4
CC12CCC(=O)N1C(C(=O)N1CCN(c3cccc(Cl)c3)CC1)CS2 (centres undefined)	i	2	5	3792	0	3
COc1ccc(/C=C/C(=O)Nc2nonc2NC(C)=O)cc1	0	-2	10	2493	0	-1
Cc1ccc(-c2nnn(CC(=O)N(Cc3ccco3)C(C(=O)NC(C)(C)C)c3cccs3)n2)o1 (centres undefined)	-6	4	6	22756*	1	1
CCOc1ccccc1NC(=O)c1cccc(NC(=O)C2CCCC2)c1	1	-9	-16	4428	-4	-8
Cn1ccnc1SCC(=O)Nc1cccc2ccccc12	i	3	0	19695*	0	-4
O=C(c1cnc2n(c1=O)CCS2)N1CCCc2ccccc21	0	4	2	22039*	3	1
CC[C@]12c3[nH]c4cc(-c5ccco5)ccc4c3CCN1C(=O)[C@@H](CC(=O)NCCN1CCOCC1)C[C@@H]2C(=O)N1CCN(C(=O)C2CC2)CC1	0	0	5	3698	0	-10
COc1ccc(OCCNc2cc(Cl)ccc2[N+](=O)[O-])cc1	-3	-15	147*	12087	-2	-5
COC(=O)c1ccccc1NC(=O)Oc1ccc(F)cc1	i	-3	-4	16560*	-1	-3
CCN1C(c2ccccc2)=C(c2ccccc2)S/C1=C/C=C1\SC(=S)N(C)C1=O	i	-37	-1	2608	141*	41*
CN(C)C(=S)SCC(=O)Nc1ccc(Cl)cc1Cl	0	-7	6	2507	0	-4
Cc1cc(=O)[nH]c(SCc2cccc3cccnc23)n1	0	2	8	4247	-2	-1
C=CCNC(=O)CCCCCNS(=O)(=O)c1ccc(OC)cc1	0	-1	-1	23119*	2	2
COc1cccc(-n2nnc3c(=O)n(CC(=O)N4CCC(Cc5ccccc5)CC4)cnc32)c1	-2	-1	-10	24394*	?	-4
COC(=O)c1ccccc1NC(=O)CSc1nccn1C	i	-9	0	3295	-1	-5
SMILES	Vc quorum ag	BoNT F protease	MazF activator	Autofluor counter	BoNT-A LC inh2	Anthrax LF inh2
Cc1cc(O)c(C=Nc2ccc(N3CCOCC3)cc2)c(C)c1Cl	-1	4	261*	3871	0	-1
CCCC(=O)c1c(NC)cc(C)oc1=O	i	-6	5	21049*	?	0
CN1CCN(C(=O)C(=O)c2cn(CC(=O)N3CCCCCC3)c3ccccc23)CC1	0	12	-14	4647	10	36*
Cc1nc2c(oc3ccccc32)c(=O)o1	-6	-3	10	16908*	0	-3
COc1ccccc1Cn1c(=S)[nH]c2cc(C(=O)N3CC(C)CC(C)C3)ccc2c1=O (centres undefined)	i	0	0	4100	0	-2
Nc1c(S(=O)(=O)c2cccs2)c2nc3ccccc3nc2n1CC1CCCO1 (centres undefined)	0	4	4	22380*	3	1
COCCN(C(=O)COC(=O)C(C)(C)Oc1ccc(Cl)cc1)c1c(N)n(Cc2ccccc2)c(=O)[nH]c1=O	-3	-6	2	3896	0	-11
CCN(CC)CC(=O)N1c2ccccc2Oc2c(c(=O)n(C)c(=O)n2C)C1c1cccc([N+](=O)[O-])c1 (centres undefined)	-1	-4	2	5939	0	-11
C/C(=N\NS(=O)(=O)c1ccc(Cl)c([N+](=O)[O-])c1)c1cc2ccccc2o1	-1	-12	-6	22417*	?	0
COCCn1c(=NC(=O)c2cc(-c3cccs3)nc3ccccc23)sc2cc(S(N)(=O)=O)ccc21	0	2	-17	2383	34*	12
COc1ccc(C)cc1NC(=O)Nc1ccc(Br)cn1	i	10	4	18723*	5	1
CCOC(=O)N1CCN(C(=S)NC(C)(C)C)CC1	-3	-4	1	22858*	-2	-1
O=c1c([N+](=O)[O-])cccn1Cc1cccc(Br)c1	46*	28	0	3533	0	-5
CCOc1ccc(NC(=O)CSc2nc3ccccc3c(=O)n2CCCC(=O)N2CCCC2)cc1	.	5	1	8625	1	9
Nc1cc2c(cc1O)CCCC2	0	-4	2	2636	1	-2
CCOc1cc(C)c(-c2onc(C(F)(F)F)c2-c2csc(C)n2)c(O)c1	0	1	5	22729*	3	-8
CN=C(NC1CCCCC1)c1ccc(Cl)cc1	0	-5	4	2545	0	1
C[C@@H]1COc2cc(N3CCC[C@H]3CO)ccc2S(=O)(=O)N1	.	-4	.	5987	1	-2
C=CCNC(=S)NNC(=O)c1ccc(=O)n(Cc2ccc(Cl)cc2Cl)c1	0	7	-1	2216	0	-2
O=C(COc1ccc(Br)cc1Br)NC(=S)N1CCCc2ccccc21	i	7	1	5356	24	31*
C=CCNC(=O)CN1CCN(C(c2ccccc2)c2ccccc2)CC1	i	?	9	3130	-2	1
O=C(NCCN1CCOCC1)c1cc2sccc2n1Cc1ccc(Cl)cc1	-1	-1	-3	16131*	0	-3
COc1ccc(S(=O)(=O)Nc2cc(C(=O)NCCC(C)C)ccc2N2CCOCC2)cc1	0	-3	-9	23444*	-1	0
COc1ccccc1-c1ccc(=O)n(CC(=O)NCc2ccc3c(c2)OCO3)n1	i	1	3	22769*	3	-3

High-throughput results (PubChem BioAssay)
